Most compounds without a hit are left out; they make up all but 3.1% or so of the library.
S1P1 ag – activates the human S1P1 receptor. P21453. S1P1 agonist cell-based reporter assay. activation, % at 4.5 µM. 1.5% of 16,000 active. AID 1044; in the data active means activation above about 80%
Target sequence (P21453 whole entry, looked up): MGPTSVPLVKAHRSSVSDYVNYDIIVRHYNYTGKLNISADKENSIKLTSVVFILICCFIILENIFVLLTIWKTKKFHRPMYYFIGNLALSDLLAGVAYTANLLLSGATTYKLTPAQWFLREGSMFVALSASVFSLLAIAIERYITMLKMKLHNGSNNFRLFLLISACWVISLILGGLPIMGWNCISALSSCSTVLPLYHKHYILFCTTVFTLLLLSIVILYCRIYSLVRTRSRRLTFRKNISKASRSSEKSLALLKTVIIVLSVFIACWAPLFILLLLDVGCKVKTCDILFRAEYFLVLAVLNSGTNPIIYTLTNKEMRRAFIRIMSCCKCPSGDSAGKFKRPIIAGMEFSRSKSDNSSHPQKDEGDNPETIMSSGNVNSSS
Luminol counter – counter-screen for Nox1 inhibitors: inhibitors of luminol chemiluminescence. inhibition, % at 6.7 µM. 0.4% of 16,000 active. HRP/luminol/H2O2 chemiluminescence counterscreen; further: reference of the scale not given here
NOTCH agonist – NOTCH pathway agonism; NOTCH signaling luciferase reporter cells, luminescence; activation, % at 2.5 µM; 0.4% of 15,000 active; AID 434982; in the data active means activation above about 2.2%
Nox1 inhibitor – human Nox1 inhibition. inhibition, % at 6.7 µM. HT29 cells, luminol chemiluminescence ROS. 0.81% of 16,000 active. Q9Y5S8
* marks the source's active call; other numbers are inactive results. Unless noted, no stated cut-off is given here; in the data, active means inhibition above about 75%; inactive means the rest.

For OC1(C(F)(F)F)CC(c2ccc3c(c2)Nc2ccccc2S3)=NN1 (stereo unspecified) the results were S1P1 ag -11.2, Luminol counter 3.9, NOTCH agonist 0.5 and Nox1 inhibitor -43.6.
`CSc1sc(C(=O)NC(=O)Nc2ccc(Cl)cc2)c2c1-c1nocc1CC2` gave S1P1 ag 108.5*, Luminol counter -8.2, NOTCH agonist 1.4 and Nox1 inhibitor 9.4.
Cc1cc(C)nc(NS(=O)(=O)c2ccc(NS(=O)(=O)c3c(C)noc3C)cc2)n1 was read as S1P1 ag 36.5, Luminol counter 2.9, NOTCH agonist -0.3 and Nox1 inhibitor -56.0.
Screening COc1ccc(C(=O)Nc2ccc(N3CCN(c4ncccc4C(F)(F)F)CC3)nc2)cc1 returned S1P1 ag 92.9*, Luminol counter -5.5, NOTCH agonist -0.7 and Nox1 inhibitor 33.3.
Screening N/C(=N/OC(=O)Nc1cccc(C(F)(F)F)c1)C1COc2ccccc2O1 (stereo unspecified) returned S1P1 ag -0.8, Luminol counter -2.0, NOTCH agonist 2.4* and Nox1 inhibitor -5.3.
For CC[n+]1c(C)csc1Nc1ccc(N2CC(C)OC(C)C2)cc1 (stereo unspecified) the results were S1P1 ag 8.1, Luminol counter 11.9, NOTCH agonist 0.2 and Nox1 inhibitor 104.6*.
For O=C(c1cc2ccccc2s1)N1CCC(O)(c2ccc(Cl)cc2)CC1 the results were S1P1 ag -3.0, Luminol counter 1.8, NOTCH agonist -0.6 and Nox1 inhibitor -22.6.
`N#CC(C(=O)c1ccc(Cl)cc1)=C1SCCS1` gave S1P1 ag 5.8, Luminol counter -3.4, NOTCH agonist -0.7 and Nox1 inhibitor -29.2.
Screening Cc1onc(-c2ccccc2)c1NC(=O)N1CCN(C2c3ccccc3-c3ccccc32)CC1 returned S1P1 ag -1.8, Luminol counter 0.0, NOTCH agonist -0.1 and Nox1 inhibitor 0.0.
`O=C(Nc1ccccc1)Nc1nnc(C(F)(F)F)s1` gave S1P1 ag 109.5*, Luminol counter -4.2, NOTCH agonist 0.1 and Nox1 inhibitor 30.5.
For COc1ccc2c(O)c(N=O)ccc2c1 the results were S1P1 ag 3.4, Luminol counter -7.7, NOTCH agonist 0.8 and Nox1 inhibitor -17.0.
For O=S(=O)(Nc1ccc(N2CCCCC2)cc1)c1ccccc1 the results were S1P1 ag -19.8, Luminol counter 12.5, NOTCH agonist -0.2 and Nox1 inhibitor 100.8*.
For O=C(NC(=S)Nc1ccc2c(c1)OCCO2)c1ccccc1 the results were S1P1 ag 6.4, Luminol counter -10.8, NOTCH agonist 0.0 and Nox1 inhibitor -18.2.
CCCSc1ncccc1C(=O)Nc1c(-c2ccccc2)noc1C was read as S1P1 ag -5.6, Luminol counter -2.2, NOTCH agonist -0.4 and Nox1 inhibitor -23.6.
`O=C(NNc1cccc(Cl)c1)c1cccnc1Oc1ccccc1` gave S1P1 ag -18.8, Luminol counter 100.3*, NOTCH agonist -0.2 and Nox1 inhibitor 40.5.
For C(=N\Nc1ccccc1)/c1cccnc1 the results were S1P1 ag 7.7, Luminol counter 7.8, NOTCH agonist 0.4 and Nox1 inhibitor 30.2.
COC(=O)c1cccc(NC(=S)NC(=O)c2csc([N+](=O)[O-])c2)c1 was read as S1P1 ag -8.0, Luminol counter -0.3, NOTCH agonist -0.3 and Nox1 inhibitor 20.2.
Screening COc1ccc(Nc2nc(NC(=O)Nc3ccc(Cl)cc3)n[nH]2)cc1 returned S1P1 ag -12.6, Luminol counter 21.1, NOTCH agonist -0.3 and Nox1 inhibitor 96.4*.
CN1CCN(c2ccc(NS(=O)(=O)c3cccc(C(F)(F)F)c3)cc2)CC1 was read as S1P1 ag -4.6, Luminol counter 66.7, NOTCH agonist 0.2 and Nox1 inhibitor 93.7*.
For CNc1nnc(SCc2csc3ccccc23)s1 the results were S1P1 ag 118.1*, Luminol counter 3.5 and Nox1 inhibitor -24.3.
`O=C1C=C(I)C(=O)C=C1I` gave S1P1 ag -22.1, Luminol counter 2.2, NOTCH agonist -0.2 and Nox1 inhibitor 85.7*.
Screening N#CC(C#N)=NNc1ccc2c(c1)OCCO2 returned S1P1 ag 94.1*, Luminol counter 3.9, NOTCH agonist 0.0 and Nox1 inhibitor -97.3.
Cc1ccc(CNC(=S)NCCO)cc1 was read as S1P1 ag -8.1, Luminol counter 3.3, NOTCH agonist 0.9 and Nox1 inhibitor -18.2.
`CN1c2ccsc2-c2[nH]ncc2S1(=O)=O` gave S1P1 ag 37.2, Luminol counter -3.5, NOTCH agonist 0.0 and Nox1 inhibitor 17.4.
O=C(NNC(=S)Nc1cccc(C(F)(F)F)c1)c1sc2ccccc2c1Cl was read as S1P1 ag 96.1*, Luminol counter 12.8, NOTCH agonist -0.3 and Nox1 inhibitor 32.4.
For Cc1nc(C)c(-c2ccnc(NC(=O)Nc3ccc(Cl)cc3)n2)s1 the results were S1P1 ag 25.3, Luminol counter 0.7, NOTCH agonist -1.0 and Nox1 inhibitor -38.5.
Screening O=C1OC(c2ccccc2)=N/C1=C\c1ccco1 returned S1P1 ag -22.6, Luminol counter 5.3, NOTCH agonist -0.4 and Nox1 inhibitor -57.1.

Screening data (PubChem)
